MLL CXXC-DNA inh: blocks binding of human MLL CXXC domain to DNA | Q03164 | Potency, µM (highest dose often 115 µM), inactives show at the top dose activity change, negative = inhibition, actives largely listed as inhibitors | AID 2662 | 290,000 compounds, 0.037% hits | MLL-CXXC / FITC-HOXA9 DNA fluorescence polarization; active = well fitted inhibition curve with a large enough effect in the polarisation, with a control signal flat, not every such curve was filed as active; inconclusive = small, poorly fitted or top-dose-only effect, or effect the other way, or a change in a side signal; inactive = no such curve, though single readings can be large or run the other way; the % refers to the polarisation; note: potency is the fitted concentration of half-maximal effect
Target sequence (Q03164 whole entry, looked up, the tested form may be a part): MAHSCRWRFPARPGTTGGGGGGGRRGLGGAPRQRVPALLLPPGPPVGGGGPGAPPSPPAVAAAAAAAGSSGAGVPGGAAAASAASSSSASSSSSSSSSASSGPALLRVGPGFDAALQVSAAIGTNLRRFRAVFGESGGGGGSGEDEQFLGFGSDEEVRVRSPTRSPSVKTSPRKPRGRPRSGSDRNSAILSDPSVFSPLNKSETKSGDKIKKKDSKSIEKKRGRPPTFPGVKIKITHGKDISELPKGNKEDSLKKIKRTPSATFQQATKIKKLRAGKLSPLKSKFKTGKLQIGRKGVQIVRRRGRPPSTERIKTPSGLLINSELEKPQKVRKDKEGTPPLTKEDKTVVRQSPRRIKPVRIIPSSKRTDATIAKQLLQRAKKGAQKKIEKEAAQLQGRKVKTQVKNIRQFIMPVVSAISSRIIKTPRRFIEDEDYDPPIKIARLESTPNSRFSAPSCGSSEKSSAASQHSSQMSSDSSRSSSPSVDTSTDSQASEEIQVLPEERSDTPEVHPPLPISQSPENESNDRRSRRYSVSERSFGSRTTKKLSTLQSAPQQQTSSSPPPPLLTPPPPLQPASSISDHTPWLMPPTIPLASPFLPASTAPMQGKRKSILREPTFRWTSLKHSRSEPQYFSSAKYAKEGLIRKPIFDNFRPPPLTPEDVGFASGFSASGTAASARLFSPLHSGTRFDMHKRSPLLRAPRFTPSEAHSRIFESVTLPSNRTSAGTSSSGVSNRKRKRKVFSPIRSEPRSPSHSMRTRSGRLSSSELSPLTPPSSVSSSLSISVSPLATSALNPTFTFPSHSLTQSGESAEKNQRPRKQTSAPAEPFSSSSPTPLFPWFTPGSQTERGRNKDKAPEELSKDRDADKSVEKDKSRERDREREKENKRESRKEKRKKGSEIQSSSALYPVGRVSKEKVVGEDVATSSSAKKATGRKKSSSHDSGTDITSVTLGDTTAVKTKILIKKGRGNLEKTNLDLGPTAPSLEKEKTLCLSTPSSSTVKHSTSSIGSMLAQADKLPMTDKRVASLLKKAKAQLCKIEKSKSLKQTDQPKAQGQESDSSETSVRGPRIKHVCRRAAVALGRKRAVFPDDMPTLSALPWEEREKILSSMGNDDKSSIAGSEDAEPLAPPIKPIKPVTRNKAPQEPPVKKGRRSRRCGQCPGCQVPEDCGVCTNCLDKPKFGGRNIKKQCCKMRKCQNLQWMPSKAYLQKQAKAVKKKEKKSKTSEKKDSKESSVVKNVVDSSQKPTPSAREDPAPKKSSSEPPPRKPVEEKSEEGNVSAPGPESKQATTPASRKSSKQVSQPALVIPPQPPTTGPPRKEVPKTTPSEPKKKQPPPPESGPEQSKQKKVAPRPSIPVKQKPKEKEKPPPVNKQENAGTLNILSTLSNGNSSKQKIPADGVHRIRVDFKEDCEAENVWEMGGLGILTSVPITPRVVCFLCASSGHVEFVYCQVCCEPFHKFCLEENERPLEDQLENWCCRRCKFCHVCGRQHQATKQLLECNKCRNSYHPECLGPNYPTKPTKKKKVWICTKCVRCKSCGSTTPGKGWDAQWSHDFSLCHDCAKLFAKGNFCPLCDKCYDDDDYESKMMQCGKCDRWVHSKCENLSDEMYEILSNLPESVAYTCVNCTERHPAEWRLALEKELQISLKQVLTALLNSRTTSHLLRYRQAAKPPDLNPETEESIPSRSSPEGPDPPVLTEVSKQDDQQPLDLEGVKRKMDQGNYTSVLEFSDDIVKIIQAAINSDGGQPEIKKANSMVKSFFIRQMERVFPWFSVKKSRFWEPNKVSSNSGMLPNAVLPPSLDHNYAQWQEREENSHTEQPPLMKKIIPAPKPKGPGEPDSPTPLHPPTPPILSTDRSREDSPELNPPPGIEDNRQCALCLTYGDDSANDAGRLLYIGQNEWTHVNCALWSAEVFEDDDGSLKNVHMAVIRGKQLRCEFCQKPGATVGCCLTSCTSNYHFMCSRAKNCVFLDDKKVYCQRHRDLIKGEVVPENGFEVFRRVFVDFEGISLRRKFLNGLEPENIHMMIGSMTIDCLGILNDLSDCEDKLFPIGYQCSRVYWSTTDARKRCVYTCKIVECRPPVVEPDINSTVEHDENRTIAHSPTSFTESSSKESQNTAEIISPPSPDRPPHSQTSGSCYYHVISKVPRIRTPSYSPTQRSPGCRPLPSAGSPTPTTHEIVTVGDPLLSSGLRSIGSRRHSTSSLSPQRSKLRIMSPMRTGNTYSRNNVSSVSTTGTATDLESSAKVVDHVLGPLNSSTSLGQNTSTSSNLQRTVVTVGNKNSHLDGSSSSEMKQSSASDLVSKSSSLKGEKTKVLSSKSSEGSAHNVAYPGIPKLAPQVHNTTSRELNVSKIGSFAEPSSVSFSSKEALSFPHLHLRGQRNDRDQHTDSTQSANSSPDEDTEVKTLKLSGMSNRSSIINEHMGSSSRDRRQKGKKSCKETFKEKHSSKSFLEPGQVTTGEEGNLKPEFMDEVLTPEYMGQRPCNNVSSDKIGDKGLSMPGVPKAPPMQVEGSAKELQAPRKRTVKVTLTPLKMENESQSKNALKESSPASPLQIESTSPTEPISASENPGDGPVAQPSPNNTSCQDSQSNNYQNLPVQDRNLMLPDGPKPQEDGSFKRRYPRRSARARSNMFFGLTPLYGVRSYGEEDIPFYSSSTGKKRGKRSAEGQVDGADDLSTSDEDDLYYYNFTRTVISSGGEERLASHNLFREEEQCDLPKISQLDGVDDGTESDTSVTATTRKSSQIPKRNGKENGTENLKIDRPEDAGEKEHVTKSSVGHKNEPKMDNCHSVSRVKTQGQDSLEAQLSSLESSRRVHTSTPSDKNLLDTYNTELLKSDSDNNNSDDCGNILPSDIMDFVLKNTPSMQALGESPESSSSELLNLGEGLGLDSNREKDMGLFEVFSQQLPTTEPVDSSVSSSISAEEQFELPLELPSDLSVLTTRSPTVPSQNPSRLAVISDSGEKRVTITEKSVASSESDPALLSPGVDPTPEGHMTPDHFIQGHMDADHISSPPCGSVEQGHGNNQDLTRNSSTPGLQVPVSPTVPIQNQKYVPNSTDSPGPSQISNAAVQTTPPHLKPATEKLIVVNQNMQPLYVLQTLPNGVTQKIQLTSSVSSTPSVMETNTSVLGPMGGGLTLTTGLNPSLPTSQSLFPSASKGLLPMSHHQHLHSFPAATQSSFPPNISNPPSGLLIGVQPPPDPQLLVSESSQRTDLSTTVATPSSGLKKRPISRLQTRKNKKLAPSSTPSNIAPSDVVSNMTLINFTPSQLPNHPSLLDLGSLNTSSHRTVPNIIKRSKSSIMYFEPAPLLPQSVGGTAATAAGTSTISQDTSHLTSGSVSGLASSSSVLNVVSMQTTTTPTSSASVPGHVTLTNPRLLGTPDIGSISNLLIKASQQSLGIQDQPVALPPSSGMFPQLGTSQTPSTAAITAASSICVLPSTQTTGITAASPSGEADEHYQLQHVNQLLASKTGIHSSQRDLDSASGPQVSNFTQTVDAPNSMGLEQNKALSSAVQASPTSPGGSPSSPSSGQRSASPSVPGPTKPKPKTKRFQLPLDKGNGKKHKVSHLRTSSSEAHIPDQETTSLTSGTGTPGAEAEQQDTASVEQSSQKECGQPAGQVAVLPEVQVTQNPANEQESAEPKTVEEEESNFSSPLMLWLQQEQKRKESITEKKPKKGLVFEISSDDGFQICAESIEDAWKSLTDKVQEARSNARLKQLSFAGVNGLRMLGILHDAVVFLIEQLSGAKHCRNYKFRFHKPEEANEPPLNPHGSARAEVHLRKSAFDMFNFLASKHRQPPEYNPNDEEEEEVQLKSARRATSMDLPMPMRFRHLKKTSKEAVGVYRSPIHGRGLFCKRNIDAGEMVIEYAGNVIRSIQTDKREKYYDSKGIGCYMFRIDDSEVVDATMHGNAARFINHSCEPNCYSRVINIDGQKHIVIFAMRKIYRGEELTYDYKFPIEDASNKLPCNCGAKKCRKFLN
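Fluorescence polarization: 7 uM MLL-CXXC (stock) preincubated 5 min with compounds, then 50 nM fluorescein-HOX-A9 DNA (stock) added; 30 min ambient. Buffer 50 mM Tris-HCl pH 7.5, 50 mM NaCl, 1 mM DTT, 0.05% BSA.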
PKM2 activator: PKM2 (human) enzyme activation. P14618. Potency, µM (highest dose often 57.5 µM), for inactives: at the highest dose activation, hits mostly activators. 260,000 compounds, 0.34% hits. purified PKM2, Kinase-Glo ATP luminescence, activation; response scale: 0% is enzyme alone, no compound; active = well fitted activation curve with a large enough effect; inconclusive = small, poorly fitted or top-dose-only effect; inactive = no such curve, though single readings can be large or run the other way; note: potency is the fitted concentration of half-maximal effect; % is set by controls: 0 for no effect and ±100 for the full control effect; nearly all actives have a fitted effect of over 55% in size
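Purified hPK-M2 (>95%) run at intermediate activity with 0.1 mM ADP and 0.5 mM PEP in 50 mM imidazole pH 7.2, KCl, MgCl2; 1 h room temperature. ATP formed read by Kinase-Glo luminescence; normalized to uninhibited and no-enzyme controls.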
Menin MLL FP FL: inhibitors of human menin-MLL interaction, wild-type MLL peptide. Fluorescence polarization, fluorescein-MLL peptide displacement from menin. FP activity change, % at 61.4 µM. 290,000 tested, under 10 active; active = well fitted curve in the direction sought with a large enough effect in the polarisation, not every such curve was filed as active; inconclusive = small, poorly fitted or top-dose-only effect, or effect the other way, or a change in a side signal; inactive = no such curve, though single readings can be large or run the other way; the % refers to the polarisation; note: % of control where 0% means no effect
Menin-MLL TR inh: inhibitors of human menin-MLL interaction, mutant MLL peptide; Menin + Texas Red MLL mutant peptide, fluorescence polarization; O00255; 270,000 compounds, 0.23% hits; Potency, µM (series often up to 61.6 µM), for the others: at the highest dose FP activity change, negative = inhibition, most hits filed as inhibitors; AID 1768; active = well fitted inhibition curve with a large enough effect in the polarisation, with a control signal flat, not every such curve was filed as active; inconclusive = small, poorly fitted or top-dose-only effect, or effect the other way, or a change in a side signal; inactive = no such curve, though single readings can be large or run the other way; the % refers to the polarisation; note: potency is the fitted concentration of half-maximal effect; % of control where 0% means no effect
* = called active by the depositor; ? = inconclusive; . = not tested or not shown; [ ] = another dose, or the depositor's remark. An excerpt weighted towards active compounds, which were near 0.41% of everything screened.

SMILES	MLL CXXC-DNA inh	PKM2 activator	Menin MLL FP FL	Menin-MLL TR inh
COC(=O)CC1c2ccccc2C(Cc2ccc(OC)cc2)C(C)N1C(=O)OC (stereo unspecified)	.	-6%[11.5 µM]	-4[11.7 µM]	-21%[11.7 µM]
O=c1cc(Cl)[nH]c(=O)n1Cc1ccccc1	3%	.	-1	4%
CC(C)OP(=O)(c1ccc(N(C)C)cc1)C(O)c1ccc(N(C)C)cc1 (stereo unspecified)	15%	.	2	10µM*
Cc1ccc(NS(=O)(=O)c2c(C)nc3sccn3c2=O)cc1	.	10µM*	4	0%
COCCn1c(SCC(=O)Nc2ccccc2)nc2c1c(=O)[nH]c(=O)n2C	-1%	6.3µM*	2	-23%
COc1ccc(CNc2ccc(N3CCOCC3)cc2)cc1	-2%	1%[11.5 µM]	4	-6%
Nc1c2c(nc3ccn(Cc4ccccc4)c(=O)c13)CCC2	-2%	14µM*	-1	-11%
COCCn1c(SCc2ccc(F)cc2)nc2c1c(=O)[nH]c(=O)n2C	-7%	-3%[11.5 µM]	2	-5%
CCn1c(SCC(=O)Nc2ccccc2)nc2c1c(=O)n(C)c(=O)n2C	9%	7.9µM*	5	0%
Cc1cccc(N2CCN(C(=O)Cn3sc4nc(C)cc(C)c4c3=O)CC2C)c1 (stereo unspecified)	11%	?	?	4%
CCN(CC)c1ccc(/C=c2\sc3nnc(-c4ccccc4Cl)n3c2=O)cc1	?	-3%	?	?
C[N+]1(C)CC[C@@H](OC(=O)[C@@](O)(c2ccccc2)C2CCCC2)C1	.	.	0[24.8 µM]	0%[24.8 µM]
CCOc1ccc(NC(=O)CSc2ncn[nH]2)c([N+](=O)[O-])c1	2%	16µM*	6	3%
c1ccc(CCNc2ccnc3cc4ccccc4cc23)cc1	?	4%	-21	22µM*
COc1cc(C(=O)NCc2cccc3ccccc23)cc(Cl)c1OC	13%	18µM*	4	18%
COc1ccc(-c2c(C3C4C=CCC(C)C4C(=O)N3Cc3ccccc3)ccc3ccccc23)cc1 (stereo unspecified)	.	.	-1	-14%
CCn1c(=O)c(=O)n(CC)c2cc(S(=O)(=O)Nc3ccc(C)cc3)ccc21	0%	10µM*	1	.
CC(=O)c1sc(NC(=O)c2ccc(Br)o2)nc1C	53%	-35%	.	.
O=C(NCc1ccc2c(c1)OCO2)C1CCN(S(=O)(=O)c2ccc(Br)s2)CC1	-5%	?	1	0%
COc1cccc(CNC(=O)C2CCN(S(=O)(=O)c3ccccc3)CC2)c1	5%	25µM*	0	10%
CCc1nc2ccccc2n1Cc1cc(=O)n2cc(C)ccc2n1	-3%	16µM*	-2	-3%
COc1ccc(OC)c(/C=N/NC(=O)c2cc(-c3ccc(C)o3)nc3ccccc23)c1	11%	7.9µM*	4	19%
O=C1c2cc(S(=O)(=O)NCCO)ccc2-c2ccc(S(=O)(=O)NCCO)cc21	-5%	5.6µM*	-1	10%
CCNc1nc(NCC)nc(OCCOC(=O)c2ccccc2)n1	-1%	14µM*	-3	0%
Nc1ccc2nc(CCCCCCc3nc4ccc(N)cc4[nH]3)[nH]c2c1	9%	13µM*	-1	?
SMILES	MLL CXXC-DNA inh	PKM2 activator	Menin MLL FP FL	Menin-MLL TR inh
Cc1ccc(Nc2c(-c3ccccn3)nc3cc(C)ccn23)cc1	?	-1%	-4	-29%
O=C(O)C1Cc2c([nH]c3ccccc23)C(c2coc3ccccc3c2=O)N1 (stereo unspecified)	.	.	?	20%
COc1ccc(OC)c(NS(=O)(=O)c2c(C)nc3sccn3c2=O)c1	0%	4%	3	-10%
CN1CCN(S(=O)(=O)c2ccc3c(c2)OCCO3)CC1	0%	11%	5	1%
O=[N+]([O-])c1ccccc1NCCNS(=O)(=O)c1ccc(Cl)cc1	10%	2%	3	6%
COc1nc(-c2ccccc2)ncc1S(=O)(=O)c1ccccc1	4%	16µM*	2	17%
CCc1cccc(NS(=O)(=O)c2ccc3c(c2)CCC(=O)N3)c1	6%	2.8µM*	-1	12%
Cc1ccc(N(Cc2cc3ccc(C)cc3[nH]c2=O)S(C)(=O)=O)c(C)c1	5%	22µM*	6	.
O=C(CSc1nnc2c3ccccc3c3ccccc3c2n1)Nc1ccccc1	5%	2%	2	13µM*
CCCC[C@@H]1CCCO[C@@](C(=O)NCCOC)(C(F)(F)F)C1	.	.	-2	2%
Cc1ccc2[nH]c(-c3ccc(F)cc3F)cc(=O)c2c1	.	.	?	0%[94.6 µM]
Cc1cccc(NC(=O)/C(C#N)=C\c2cccnc2)c1	4%	-4%	1	-7%
O=C(O)C1C2CCC(O2)C1C(=O)Nc1ccc(O)cc1 (stereo unspecified)	-2%	-20%	.	32µM*
NC(=O)[C@H]1O[C@@H](O)[C@H](O)[C@@H](O)[C@@H]1O	-1%	.	2	-1%
Cc1ccc(C(=O)NCc2nnc3c(C(F)(F)F)cc(Cl)cn23)o1	4%	1%	-2	5%
O=C(O)CNS(=O)(=O)c1ccc2c(c1)C(=O)c1cc(S(=O)(=O)NCC(=O)O)ccc1-2	-19%	-3%[11.5 µM]	0	21%
CN(C)/C=C(\C(=O)c1ccccc1)c1nnnn1-c1ccccc1	-26%	4%	4	.
O=C1CCCc2oc3ccc(NS(=O)(=O)c4cccc5cccnc45)cc3c21	-2%	6%	-2	-8%
C[C@@](N)(Cc1ccc(O)c(O)c1)C(=O)O	.	.	5	2%
CC(=O)N(C1=C(Cl)C(=O)c2ccccc2C1=O)C1CCCCC1	-12%	3.5µM*	0	.
COC(=O)N1C(/C=C/c2ccc3c(c2)OCO3)=Cc2ccccc2C1CC(C)=O (stereo unspecified)	.	-4%[11.5 µM]	0[11.7 µM]	-21%[11.7 µM]
COc1ccc(CC(N)C(=O)N[C@H]2[C@@H](O)[C@H](n3cnc4c(N(C)C)ncnc43)O[C@@H]2CO)cc1 (stereo partly specified)	.	.	-23	-10%
O=C(CSc1nc2ccccc2n1Cc1ccccc1Cl)N/N=C/c1ccccc1C(=O)O	-4%	25µM*	3	.
CC(=O)Oc1ccc(S(=O)(=O)c2ccc(OC(C)=O)cc2)cc1	26%	14µM*	-7	7%
COc1ccc(-c2cc(=O)c3c(O)cc(O[C@H]4OC(COC5OC(C)C(O)C(O)[C@H]5O)C(O)C(O)C4O)cc3o2)cc1O (stereo partly specified)	12%	.	1	25µM*
COc1ccc(OC)c(-c2csc(NC(=O)C3c4ccccc4Oc4ccccc43)n2)c1	11%	3%	7	14µM*
CC1(C)CC2(CC(c3ccccc3F)c3ccc(O)c(O)c3O2)NC(=S)N1 (stereo unspecified)	1%	2.8µM*	-1	6%
CC[C@H](C)[C@@H](NC(=O)O[C@@H]1Cc2cc(OC)ccc2O[C@H]1c1cccc(OC)c1)C(=O)OC	.	.	5	1%
CN1C(=O)Cc2cc(S(=O)(=O)NCc3c(F)cccc3Cl)ccc21	-10%	14µM*	1	-1%
COC(=O)C1(Cc2ccccc2)C=C2C(=C(C(C)C)C(=O)C2C)CN1 (stereo unspecified)	.	2%	?	-23%
